This note sets out measurements from PubChem BioAssay (NCI).

Where “and” joins values, the source holds several entries; their conditions need not be identical. Equal values may be shown once. This is part of a sample that, as a whole, favours compounds with a hit. Of some 83,000 tested, about 20% had one in any assay.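 Cells were grown in 96-well plates and exposed to the test compound at a single concentration for 48 hours; results are reported as percent growth, with values below 10 considered active.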 A number with no mark means an inactive call. Calls of active or inactive are those of the source.

The subject of the assay is SR leukemia. Nature of the assay: NCI-60 one-dose screen, 48 h (100 = growth as untreated, 0 = no growth, -100 = all killed). Conditions: 10 µM unless noted. On the procedure:
Growth inhibition of the SR human tumor cell line is measured as a screen for anti-cancer activity. Cells are grown in 96 well plates and exposed to the test compound for 48 hours. Compounds are tested at a single concentration, which is 10^-5 M for most compounds. The reported endpoint is percent growth (GI% or GIPRCNT), where numbers from 0 - 100% represent growth inhibition, and numbers from -100% - 0 represent cell death. For example, a value of 40 represents 60% growth inhibition. A value of 0 means no net growth occurred over the course of the experiment. A value of -40 indicates 40% of cells at the beginning of the experiment died by the end of the experiment. A value of -100 means all cells are dead at the end of the experiment.
NCI-60 Human Tumor Cell Lines Screen was performed using the standard one-dose NCI protocol, which is described in more detail at https://dtp.cancer.gov/discovery_development/nci-60/default.htm.
Compounds with GIPRCNT values below 10 were considered active. Activity score was based on GIPRCNT using the following formula: […]
Score is 0 for GIPRCNT values of 100 or above, 50 for GIPRCNT values of 0, and 100 for GIPRCNT values of -100.
With `O=S(=O)(O)c1ccc2cc(O)ccc2c1`, the growth is 101%.
For `O=C(OCc1ccccc1)c1ccccc1`, the growth was 104% and 86.5%.
For `O=C(O)/C=C/C=C/c1ccccc1` the value was 104% and 109%.
Next, `O=C1c2ccccc2C(c2ccccc2)C1c1ccccc1` (stereo not given): 86.3%.
Next, `CCCC(=O)OCC(COC(=O)CCC)OC(=O)CCC`: 105%; `O=C(O)C#Cc1ccc(Cl)cc1`: 100%.
`O=c1[nH]c(=O)c2[nH]c(=O)[nH]c2[nH]1`: the growth was 114%.
For `CCOc1ccc(/C=C\C(=O)O)cc1` the value was 81.6%.
Next, `N#CC1c2ccccc2C=CN1C(=O)c1ccccc1` (stereo not given): 91.7% and 146%; `CCN(CC)C(=S)SCCO`: 92.5%.
Next, `CN1C2C=CC(=O)C1C1C(=O)N(c3ccccc3)C(=O)C12` (stereo not given): 67.5%; `OCCCc1ccccc1`: 132%; `C/C(CC(C)C)=N/NC(N)=S`: 90.9%.
Turning to `Cc1ccc(S(=O)(=O)n2ccnc2)cc1`, the growth was 140%.
For `N#Cc1ccc(/C=C/C(=O)c2ccccc2)cc1` the value was -63.9% (active); for `Cc1ccc([N+](=O)[O-])cc1Br`, 83%; for `CC1OS(=O)OC1C` (stereo not given), 93.5%.
Next, `Cc1cccc(Cl)c1N`: 98.9%; `O=P(O)(O)OC1C(OP(=O)(O)O)C(OP(=O)(O)O)C(OP(=O)(O)O)C(OP(=O)(O)O)C1OP(=O)(O)O.[Cu+2]` (stereo not given): 81.4%.
For `C/C(=C\c1ccccc1)C(O)C(=O)c1nc2ccc([N+](=O)[O-])cc2[nH]c1=O` (stereo not given) the value was 102%.
Take `CC(C)(C)C1CCC(=NO)CC1` (stereo not given): the growth is 116%.
For `CCOC(=O)C(N)Cc1cc(I)c(O)c(I)c1` (stereo not given) the value was 89.3% and 104%; for `CNc1ccc(O)cc1`, 126%; for `COC(=O)c1nc(=S)[nH]c(C(=O)OC)c1C(=O)c1ccc(OC)cc1`, 105%.
For the compound `Nc1ccc(Cl)c(S(=O)(=O)O)c1`, the growth was 103%.
Regarding `CC(=O)Oc1cc(C)c(OC(C)=O)c(C)c1C`, the growth was 118%.
For `O=C(c1ccc(Cl)cc1)C1C(c2ccccc2)C1[N+](=O)[O-]` (stereo not given) the value was 78%; for `COCCNC(C)=O`, 118%; for `Clc1ccc(/C=C/c2ccc3ccccc3n2)cc1`, 29% and 59.4%.
Next, `CCOC(=O)C1=CC(=O)CC(C)(C)O1`: 82.1% and 114%.
Next, `O=C(O)c1ccc2c3ccc(C(=O)O)c4c(C(=O)O)ccc(c5ccc(C(=O)O)c1c25)c43`: 104%; `Cc1cc(Cl)nc(Nc2ccccc2)n1`: 97.7%; `Cc1cc(-c2ccc(N=Nc3c(C)nn(-c4ccc(S(=O)(=O)O)cc4)c3O)c(C)c2)ccc1N=Nc1ccc(O)c(C(=O)O)c1`: 86%.
Turning to `Cc1cnc(N)s1`, the growth was 101%.
For `S=c1ccc2ccccc2[nH]1` the value was 109% and 97.3%; for `COC(=O)c1nc(N)nc(C(=O)OC)c1C(=O)c1cccc2ccccc12`, 105%; for `CCN(CC)C(CC(=O)c1ccccc1)C(=O)c1ccccc1` (stereo not given), 29%.
For `O=C1Cc2ccccc2C(=O)N1` the value was 30.4%; for `O=C(/C=C/C=C/c1ccc2c(c1)OCO2)N1CCCCC1`, 92.4% and 86%; for `CCOP(C)(=O)/C(Cc1ccc(OC)c(OC)c1)=N\O` (stereo not given), 105%.
